tested on: not listed separately; test: small-molecule microarray binders of probe aEGFR, primary screen, biochemical, biotinylated probe, 635/667 nm fluorescence (AID 1097); conditions: higher = more signal;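 note: probe is a biotinylated anti-EGFR antibody binding compounds printed on slides; score combines fluorescence near 667 nm and signal to noise of each spot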

SMILES | composite z-score
COC(=O)c1c(CC[C@@H](CO)NC(=O)N[C@@H](C)Cn2cc(-c3ccccn3)nn2)oc(C(C)=O)c1C(=O)OC | -0.164
CC(C)C[C@@H]1NC(=O)[C@@H]2C[C@H](C(=O)NCCCCCCN)[C@H](c3cccc(OCCO)c3)N2C1=O | 0.0499
[N-]=[N+]=Nc1ccccc1C[C@@]1(C(=O)N2CCOCC2)N=C(c2ccc(OCCCO)cc2)O[C@@H]1c1ccccc1 | 0.778
CCOC(=O)C[C@H]1[C@H](OC(=O)c2cc3ccccc3oc2=O)[C@@H](NC(=O)CC(C)C)c2cc(OCCCO)ccc2N1C(=O)c1ccc2ccccc2n1 | 0.326
Cc1ccc(NN2C(C(O)c3c(F)cccc3Cl)C=CC3C(=O)N(C4CCCCC4)C(=O)C32)cc1 (stereo not given) | 0.0708
O=C1O[C@@H](c2ccccc2)[C@@H](c2ccccc2)N2[C@@H](c3ccc(OCCO)cc3)[C@]3(C(=O)Nc4ccc(C#CC5=CCCCC5)cc43)[C@@H](C(=O)NC[C@H](O)c3ccccc3)[C@H]12 | -0.246
CCCN1C(=O)[C@]2(Cc3ccccc31)N=C(c1ccc(OCCCO)cc1)O[C@@H]2c1ccccc1 | -0.139
C[N+](C)(C)CCCCCCNC(=O)[C@@H]1C[C@@H]2C(=O)N3CCC[C@H]3C(=O)N2[C@@H]1c1ccc(O)cc1 | 0.0401
CCOC(=O)C[C@H]1[C@H](OC(=O)c2ccc(C(=O)c3ccccc3)cc2)[C@@H](NC(=O)CC(C)C)c2cc(OCCCO)ccc2N1C(=O)c1ccccc1 | 0.0807
CC1CC/C=C\[C@H]2OC34C=CCN(C(C)C)C(=O)[C@H]3N(CCO)C(=O)[C@@H]4C2C(=O)O1 (stereo not given in full) | -0.281
[N-]=[N+]=Nc1ccccc1C[C@]1(C(=O)N2CCOCC2)COC(c2ccc(OCCCO)cc2)=N1 | 0.0308
CCCCCCc1nc(Cc2cc(OC)c(OC)c(OC)c2)cc2c1[Si](C(C)C)(C(C)C)OC2 | -0.232

tested on: Plasmodium falciparum Sir2 (PF13_0152, Sir2A); test: pfSir2 binders on small-molecule microarrays, primary screen, biochemical, small-molecule microarray, 635 nm fluorescence (AID 1098); conditions: small-molecule microarray binding, fluorescence 635 nm; higher = more signal;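 note: score merges spot fluorescence intensity with its signal-to-noise ratio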

SMILES | composite z-score
CO[C@H]1O[C@H](CO)[C@@H](OC(=O)Nc2ccc3c(c2)OCO3)[C@H](OC(=O)Nc2ccc3c(c2)OCO3)[C@@H]1OC(=O)Nc1ccc2c(c1)OCO2 | 1.33
CCCC1(C(=O)OC)C=C2C(=C(C)C(=O)C2C)CN1 (stereo not given) | -0.79
CO[C@H]1O[C@H](CO)[C@@H](OC(=O)Nc2ccccc2)[C@H](OC(=O)c2cc3ccccc3[nH]2)[C@H]1OC(=O)c1cc2ccccc2[nH]1 | 0.494
O=C1O[C@H](c2ccccc2)[C@H](c2ccccc2)N2[C@H]1[C@@H](C(=O)O)[C@]1(C(=O)Nc3ccc(C#CCCO)cc31)[C@H]2c1ccccc1OCCO | 0.582
CCCCC[C@H]1OC[C@@]23C=C(Br)[C@@H](CC12)[C@@]1(CO1)C3=O (stereo not given in full) | -0.501
CCCCN1CC=CC23O[C@@H]4/C=C\CCC(C)OC(=O)C4[C@H]2C(=O)N(CCCO)[C@@H]3C1=O (stereo not given in full) | 1.16
CC[C@@H]1C=C(C(=O)O)[C@H](c2ccc(C#N)cc2)N1S(=O)(=O)c1ccc(C)cc1 | 1.1
O=C1[C@H]2C=C(I)[C@H](C[C@@H]2OCCOCCO)[C@@]12CO2 | 0.558
COCCOC(=O)N1C(=O)[C@@]2(c3cc(C#CC4=CCCCC4)ccc31)[C@H](C(=O)Nc1nc3ccccc3s1)[C@H]1C(=O)O[C@H](c3ccccc3)[C@H](c3ccccc3)N1[C@@H]2c1ccc(O)cc1 | 0.61
COc1ccc([C@H]2OC[C@@H]3C[C@H](Cc4ccccc4)C(=O)N32)cc1 | -0.33
NC(=O)NCC#Cc1ccc2c(c1)[C@]1(C(=O)N2)[C@H](c2ccccc2OCCO)N2[C@H](c3ccccc3)[C@H](c3ccccc3)OC(=O)[C@H]2[C@@H]1C(=O)O | 1.27
CC1CC/C=C\[C@H]2OC34C=CCN(c5ccc(Cl)cc5)C(=O)[C@H]3N(C(C)CO)C(=O)[C@]4(C)C2C(=O)O1 (stereo not given in full) | 0.365
CCOC(=O)C1=C[C@@H](C(C)C)N(S(=O)(=O)c2ccc(C)cc2)[C@H]1c1ccc(C(F)(F)F)cc1 | 0.794
OCCCC1=CC(c2ccc(CN3CCCC3)cc2)N(Cc2cc3c(cc2Br)OCO3)CC1 (stereo not given) | 0.216
CCCCCCCCCC(O)C1C=CC2C(=O)N(c3ccccc3)C(=O)C2N1Nc1cc(OC)c(OC)c(OC)c1 (stereo not given) | 1.04
COCCCNC(=O)[C@@]1(CCC(=O)OC(C)(C)C)N=C(c2ccc(OCCCO)cc2)O[C@H]1c1ccccc1N=[N+]=[N-] | 1.46
COc1cc(OC)c(C(O)C2C=CC3C(=O)N(Cc4ccccc4)C(=O)C3N2n2cnnc2)cc1Br (stereo not given) | 1.36
C[N+](C)(C)CCCC[C@@H]1NC(=O)[C@@H]2C[C@H](C(=O)NCCCCCCN)[C@H](c3cccc(OCCO)c3)N2C1=O | 1.16

From PubChem BioAssay
